Drawing on PubChem BioAssay AID720549 (National Center for Advancing Translational Sciences (NCATS), 2013), this text covers Potency for 40 compounds.

“And” between values parts separate entries of the source, which are not always exact repeats. Identical values can stand only once. Inconclusive results are not listed. Entries that show only a call come without a potency. A structure can be active in one record and inactive in another. The source made the active and inactive calls. The call rests on the fitted dose curve; in most records, active means well fitted inhibition curve with a large enough effect; inconclusive means small, poorly fitted or top-dose-only effect; inactive means flat fitted curve, though single readings scatter.

In the test the target is RecQ-like DNA helicase BLM (Homo sapiens) (UniProt P54132). Kind of test: qHTS for Inhibitors of Bloom's syndrome helicase (BLM): Helicase ATPase Orthogonal Confirmatory Assay for SAR. Particulars: purified BLM helicase ATPase activity assay; series mostly up to 57.1 µM. The source says: Human RecQ DNA helicases participate in maintenance of genome stability and DNA repair. While other types of helicases have been explored as targets for drug development, members of the RecQ family have remained less well characterized. Mutations of the Bloom helicase gene have been associated with the rare human genetic disease called Bloom syndrome. […] Moreover, identified inhibitors can be used in cells and animal models to examine the consequences of inhibition on the survival of cancer cells where it has been shown that BLM plays an important role.
Chain of RecQ-like DNA helicase BLM (Homo sapiens) (P54132 whole entry, looked up): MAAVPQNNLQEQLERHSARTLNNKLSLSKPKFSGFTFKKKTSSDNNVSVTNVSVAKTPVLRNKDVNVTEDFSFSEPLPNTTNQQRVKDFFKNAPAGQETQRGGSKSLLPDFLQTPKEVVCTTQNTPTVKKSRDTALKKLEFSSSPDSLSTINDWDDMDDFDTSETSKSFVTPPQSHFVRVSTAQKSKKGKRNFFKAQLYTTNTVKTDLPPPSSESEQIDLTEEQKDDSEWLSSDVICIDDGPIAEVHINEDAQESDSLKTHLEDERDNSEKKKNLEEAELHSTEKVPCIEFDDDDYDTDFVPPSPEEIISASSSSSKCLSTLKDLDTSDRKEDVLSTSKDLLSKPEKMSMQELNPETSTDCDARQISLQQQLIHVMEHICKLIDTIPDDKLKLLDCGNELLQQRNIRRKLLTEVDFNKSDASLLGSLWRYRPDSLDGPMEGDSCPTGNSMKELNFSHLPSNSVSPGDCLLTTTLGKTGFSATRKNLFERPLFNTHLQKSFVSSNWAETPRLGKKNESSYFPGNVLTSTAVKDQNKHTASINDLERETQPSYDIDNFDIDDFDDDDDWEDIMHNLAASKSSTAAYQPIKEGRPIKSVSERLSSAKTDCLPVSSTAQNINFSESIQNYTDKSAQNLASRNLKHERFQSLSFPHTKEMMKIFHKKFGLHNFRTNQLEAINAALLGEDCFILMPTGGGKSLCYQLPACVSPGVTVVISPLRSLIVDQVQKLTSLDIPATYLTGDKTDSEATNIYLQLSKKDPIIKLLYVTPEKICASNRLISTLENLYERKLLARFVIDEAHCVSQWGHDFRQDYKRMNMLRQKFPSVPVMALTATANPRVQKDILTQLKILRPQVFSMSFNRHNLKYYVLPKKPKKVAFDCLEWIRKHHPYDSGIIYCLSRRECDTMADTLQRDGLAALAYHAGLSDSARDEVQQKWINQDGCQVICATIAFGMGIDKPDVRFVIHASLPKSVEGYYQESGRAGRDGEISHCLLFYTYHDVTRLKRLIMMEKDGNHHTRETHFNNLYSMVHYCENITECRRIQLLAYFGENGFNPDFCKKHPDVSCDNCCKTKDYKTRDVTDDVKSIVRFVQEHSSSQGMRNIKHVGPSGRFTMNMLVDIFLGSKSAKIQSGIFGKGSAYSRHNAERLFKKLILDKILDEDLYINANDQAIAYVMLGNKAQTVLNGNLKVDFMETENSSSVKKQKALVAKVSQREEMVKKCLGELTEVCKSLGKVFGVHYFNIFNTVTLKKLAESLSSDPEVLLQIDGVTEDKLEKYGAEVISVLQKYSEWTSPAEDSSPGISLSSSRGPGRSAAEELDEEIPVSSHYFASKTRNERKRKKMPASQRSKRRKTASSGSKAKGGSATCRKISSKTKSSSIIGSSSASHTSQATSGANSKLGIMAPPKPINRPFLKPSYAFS
A fluorescence-based, biochemical assay in 1536 well format was developed to evaluate inhibition of BLM DNA unwinding activity. This assay was used to screen the MLPCN library. The resulting compounds were subjected to orthogonal and secondary biochemical assays to triage the initial hits, to classify compounds based on mode of action and to derive structure activity relationships (SARs) of candidate effectors. The data herein is the result of the Helicase ATPase orthogonal confirmatory assay. This luminescence assay employs a purified BLM enzyme and a single stranded BLM oligo substrate ([…]). For this assay increase in luminescence signal is greater than or equal to 700 RLU. Inhibition is the desired outcome for this assay.
NIH Chemical Genomics Center [NCGC]
NIH Molecular Libraries Probe Centers Network [MLPCN]
Assay Submitter (PI): Opher Gileadi, Structural Genomics Consortium, University of Oxford, UK
Three microliter of reaction buffer (25mM Tris-HCl pH 8.0, 50mM NaCl, 2mM MgCl2, 1mM DTT, and 0.01% Tween- 20, and 2nM BLM enzyme) was dispensed into a 1536-well assay plates (Greiner, solid white medium-binding) via Aurora Discovery BioRAPTR Flying Reagent Dispenser (FRD). Compounds (23nl each in columns 5-48) and control (23nl each in column 2 as dose-response) were transferred via a Kalypsys pintool equipped with a 1536-pin array. The plates were incubated for 15 min at room temperature followed by addition of 1 ul of substrates (200nM single-stranded oligonucleotide and 100uM ATP, final concentrations) to start the reaction. After 15 min., the reaction was terminated by the addition of 2.5ul of ADP-Glo Reagent I (Promega) to each well and incubation at room temperature for 30 min. Next, 5ul of ADP-Glo Reagent II (Promega) was added to each well. After 30 min at room temperature, the luminescence signal was detected using the ViewLux CCD imager. The data was normalized against no-inhibitor and no-enzyme controls and the resulting percent inhibition data were fitted to a sigmoidal dose response using a four-parameter Hill equation.
As to `O=C(Nc1ccc(Cl)c(Cl)c1)Nc1ccc(-c2ccncc2)s1`, the Potency result is “inactive”.

With `O=C(Nc1ccc(Cl)c(C(F)(F)F)c1)Nc1nnc(-c2ccncc2)s1`, the Potency result was “inactive”.

`Nc1ccc(NC(=O)Nc2nnc(-c3ccncc3)s2)cc1C(F)(F)F`: the Potency result was “inactive”.

As to `Cc1cc(NC(=O)Nc2nnc(C3CCCCC3)s2)ccc1Cl`, the Potency entry was “inactive”.

As for `O=C(Nc1ccc(-c2nc3ccccc3[nH]2)cc1)Nc1ccc2c(c1)OCCO2`, the Potency result is “inactive”.

For the compound `CC(C)(C)c1cccc(NC(=O)Nc2nnc(-c3ccncc3)s2)c1`, the Potency result is “inactive”.

For the compound `O=C(Nc1ccc(F)c(C(F)(F)F)c1)Nc1nnc(-c2ccncc2)o1`, the Potency result is “inactive”.

Take `O=C(Nc1ccc2ccccc2c1)Nc1nnc(-c2ccc(F)cc2)s1`: the Potency entry is “inactive”.

On to `S=C(Nc1ccc(Cl)c(Cl)c1)Nc1nnc(-c2ccncc2)s1`, for which the Potency is 2.64 µM (active).

Consider `O=C(Nc1ccc(Cl)c(Cl)c1)Nc1nc(-c2ccncc2)cs1`, for which the Potency result is “inactive”.

Regarding `COc1ccc(OC)c(-c2nnc(NC(=O)Nc3ccc4ccccc4c3)s2)c1`, the Potency result was “inactive”.

Regarding `O=C(Nc1ccc(-n2cncn2)c(C(F)(F)F)c1)Nc1nnc(-c2ccncc2)s1`, the Potency is 20.4 µM (active).

Consider `O=C(Nc1ccc(-c2nc3ccccc3[nH]2)cc1)Nc1ccc2c(c1)CCCO2`, for which the Potency result is “inactive”.

`O=C(Nc1ccc2ccccc2c1)Nc1nnc(Br)s1`: the Potency result was “inactive”.

For the compound `Cc1cc(Nc2c(Nc3nnc(-c4ccncc4)s3)c(=O)c2=O)ccc1Cl`, the Potency entry is “inactive”.

On to `c1ccc2[nH]c(Nc3nnc(-c4ccncc4)s3)nc2c1`, for which the Potency result is “inactive”.

In the case of `O=C(Nc1ccc(Cl)c(Cl)c1)Nc1nnc(-c2ccncc2)o1`, the Potency result is “inactive”.

As for `O=C(Nc1ccc2ccccc2c1)Nc1nnc(-c2ccncc2)s1`, the Potency was 3.24 µM (active).

As for `O=C(Nc1cc(F)cc(F)c1)Nc1nnc(-c2ccncc2)s1`, the Potency result is “inactive”.

As for `O=C(Nc1ccc2ccccc2c1)Nc1nnc(C2CCCCC2)s1`, the Potency entry was “inactive”.

Regarding `O=C(Nc1ccc(Cl)nc1)Nc1nnc(-c2ccncc2)s1`, the Potency was 1.62 µM (active).

With `O=C(Nc1ccc2ccccc2c1)Nc1nnc(-c2ccc(Cl)cc2)s1`, the Potency result was “inactive”.

Consider `O=C(Nc1ccc(F)c(C(F)(F)F)c1)Nc1nnc(-c2ccncc2)s1`, for which the Potency result is “inactive”.

As to `O=C(Nc1ccc2ccccc2c1)Nc1nnc(-c2ccncc2)o1`, the Potency entry was “inactive”.

Take `O=C(NCc1ccc(Cl)c(Cl)c1)Nc1nnc(-c2ccncc2)s1`: the Potency result was “inactive”.

Regarding `COc1ccc(NC(=O)Nc2ccc(-c3nc4ccccc4[nH]3)cc2)cc1OC`, the Potency result was “inactive”.

`O=C(Nc1ccc2c(c1)OCCO2)Nc1nnc(-c2ccncc2)s1`: the Potency result is “inactive”.

As to `O=C(Nc1nnc(-c2ccncc2)s1)NC12CC3CC(CC(C3)C1)C2`, the Potency result was “inactive”.

Take `O=C(Nc1ccc2ccccc2c1)Nc1nnc(-c2ccccc2)s1`: the Potency result is “inactive”.

Regarding `Cc1cc(NC(=O)Nc2nnc(-c3cccnc3)s2)ccc1F`, the Potency result was “inactive”.

As to `N/C(=N\c1nnc(-c2ccncc2)s1)Nc1ccc(F)c(C(F)(F)F)c1`, the Potency result was “inactive and 20.4 µM (active)”.

As for `O=C(Nc1nnc(-c2ccncc2)s1)Nc1ccc(Cl)cc1F`, the Potency entry is “inactive”.

Regarding `O=C(Nc1ccc(Cl)c(Cl)c1)Nc1ccnc(-c2ccncc2)n1`, the Potency entry is “inactive”.

Take `O=C(Cc1nnc(-c2ccncc2)s1)Nc1ccc(F)c(C(F)(F)F)c1`: the Potency entry is “inactive”.

Take `O=C(Nc1ccc(Oc2ccccc2)cc1)Nc1nnc(-c2ccncc2)s1`: the Potency result was “inactive”.

As for `O=C(Nc1cccc(C(=O)O)c1)Nc1nnc(-c2ccncc2)s1`, the Potency result was “inactive”.

On to `O=C(Nc1nnc(-c2ccncc2)s1)Nc1cccc2ccccc12`, for which the Potency is 5.61 µM (active).

As for `O=C(Nc1ccc(-c2nc3ccccc3[nH]2)cc1)Nc1ccc2occc2c1`, the Potency entry is “inactive”.

`O=c1c(Nc2ccc(Br)c(Br)c2)c(Nc2nnc(-c3ccncc3)s2)c1=O`: the Potency is 20.4 µM (active).

With `O=C(Nc1cc(C(F)(F)F)cc(C(F)(F)F)c1)Nc1nnc(-c2ccncc2)s1`, the Potency result was “inactive”.
